Out of some 390,000 compounds screened, about 4,000 (1%) were called active. Inconclusive results (about 7%) are left out. Calls follow the shape of the dose curve; as a rule, active = well fitted inhibition curve with a large enough effect; inconclusive = small, poorly fitted or top-dose-only effect, or another doubt; inactive = no such curve, though single readings can be large or run the other way. Shown is part of a subset that was picked to be rich in actives.
Potency is read from the fitted curve at half-maximal effect.

Chain of DNA polymerase iota (Homo sapiens) (Q9UNA4 whole entry, looked up): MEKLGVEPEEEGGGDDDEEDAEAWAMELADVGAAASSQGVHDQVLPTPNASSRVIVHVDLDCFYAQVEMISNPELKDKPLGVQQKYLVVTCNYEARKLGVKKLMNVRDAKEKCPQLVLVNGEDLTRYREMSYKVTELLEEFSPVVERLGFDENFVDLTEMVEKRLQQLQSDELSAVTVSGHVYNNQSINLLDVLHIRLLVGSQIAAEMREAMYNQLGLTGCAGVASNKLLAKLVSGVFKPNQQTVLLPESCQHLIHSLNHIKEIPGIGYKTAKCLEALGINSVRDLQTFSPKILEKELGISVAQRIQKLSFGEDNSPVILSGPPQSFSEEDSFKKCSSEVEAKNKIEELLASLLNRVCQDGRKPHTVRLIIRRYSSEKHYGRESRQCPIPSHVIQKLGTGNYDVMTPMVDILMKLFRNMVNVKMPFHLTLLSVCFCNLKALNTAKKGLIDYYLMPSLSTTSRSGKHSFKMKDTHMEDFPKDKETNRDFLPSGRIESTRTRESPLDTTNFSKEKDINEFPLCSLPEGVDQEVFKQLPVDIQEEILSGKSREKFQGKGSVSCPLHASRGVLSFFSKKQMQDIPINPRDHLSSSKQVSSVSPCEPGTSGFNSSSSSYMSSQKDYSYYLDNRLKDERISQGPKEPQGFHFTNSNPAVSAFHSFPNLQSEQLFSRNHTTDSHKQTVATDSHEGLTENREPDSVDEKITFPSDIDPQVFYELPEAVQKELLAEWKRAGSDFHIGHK

The assay has as its target DNA polymerase iota (Homo sapiens) (UniProt Q9UNA4). The assay is described as follows: qHTS for Inhibitors of Polymerase Iota. As to conditions: Pol iota fluorescent replication assay, 10 min; series mostly up to 115 µM; activity, negative = inhibition: at the top concentration. The procedure, abridged:
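Pol iota at 10 nM preincubated 15 min with compounds at room temperature; reaction started with fluorescent substrate, 50 nM final. Fluorescence read kinetically at 0 and 10 min; buffer-only wells as negative control.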
Background: qHTS replaces the single test concentration by a dilution series.
Regarding `CCOc1ccc(N(C)S(=O)(=O)c2cc(-c3cnc(C)o3)ccc2OC)cc1`, the “activity, negative = inhibition” value is 10.1% (inactive). The same measure, in the same setting: the result for `C=CCc1c(C)nc2cc(-c3ccccc3)[nH]n2c1=O` reads 20.2% (inactive). `COc1cccc(C(=O)Nc2ccc3oc(-c4ccc5ccccc5c4)nc3c2)c1`: the “activity, negative = inhibition” value is -20.5% (inactive). As to `CCOc1ccccc1C(=O)NCc1ccc2c(c1)CCN2C(=O)c1ccc(F)cc1`, the “activity, negative = inhibition” value is 38.3% (inactive). Turning to `COc1ccccc1NC(=O)C1=C(C)Nc2ncnn2C1c1sccc1C` (centres undefined), the “activity, negative = inhibition” value was -10.5% (inactive). Take `Fc1ccc(-c2ccc(-c3nn4c(-c5ccco5)nnc4s3)o2)cc1`: the “activity, negative = inhibition” value is -5.94% (inactive). In the case of `COc1ccc(NC(=O)c2ccco2)cc1NC(=O)COc1ccc(C)c(C)c1`, the Potency was 70.8 µM (active). In the case of `COc1cccc(NC(=O)CN2C(=O)c3ccccc3Sc3ncccc32)c1`, the “activity, negative = inhibition” value is 187% (inactive). As to `CCOc1ccc(NC(=O)c2cc3c(=O)n(Cc4cccs4)ccc3nc2C)cc1`, the “activity, negative = inhibition” value is -26.1% (inactive).

With `O=C(O)c1ccc(Cn2c(SCc3ccc(F)cc3)nc3ccncc32)cc1`, the “activity, negative = inhibition” value is -4.26% (inactive). For `N#Cc1c(N2CCCCC2)nc(N)c2c(N)nc(SCC(=O)O)cc12`, the Potency is 7.08 µM (active). In the case of `CC(C)(C)c1ccc(C(=O)NCC(c2ccco2)S(=O)(=O)c2ccc(F)cc2)cc1` (centres undefined), the “activity, negative = inhibition” value is -3.42% (inactive). On the same count and under the same terms, the result for `CCCCNC(=O)Cn1c(SCc2cccc(Cl)c2)nc2ccncc21` reads 24.8% (inactive). With `CN1CCN(C(=O)Cn2c(C(F)(F)F)nc3ccccc32)CC1`, the “activity, negative = inhibition” value is 68.1% (inactive). In the case of `Cc1cc(C)c2sc(NC(=O)c3ccc(S(=O)(=O)N4CCCC4)cc3)nc2c1`, the “activity, negative = inhibition” value is -1.58% (inactive). For `Cc1ccc2nc(/C(C#N)=C/c3ccc(-c4ccc(C(=O)OC(C)C)cc4)o3)[nH]c2c1`, the “activity, negative = inhibition” value is 18.9% (inactive). Still for that read-out and setting: the result for `COc1cc(C(=O)NCCc2csc3nc(-c4ccccc4C)nn23)cc(OC)c1OC` reads -0.325% (inactive); that for `O=C1CCC[C@@H]2C[C@@]3(C[C@@H]4CCN1[C@H]24)Nc1ccccc1NC3=NCc1ccccc1`, 114% (inactive). On to `Cc1ccc(C(=O)OCC(=O)N2CC(C)CC(C)C2)cc1S(=O)(=O)N1CCCCC1` (centres undefined), for which the “activity, negative = inhibition” value was 50.2% (inactive).

With `O=C(CN1CCN(S(=O)(=O)c2cc(Cl)ccc2Cl)CC1)c1ccc(O)c(O)c1`, the Potency is 10 µM (active).

For the compound `Cc1ccc(-c2nc3ccccn3c2Nc2ccc(F)cc2)o1`, the “activity, negative = inhibition” value is 21.9% (inactive). For `COc1ccc(NC(=O)c2ccc3oc(=O)c(S(=O)(=O)c4ccc(F)cc4)cc3c2)c(OC)c1`, the “activity, negative = inhibition” value is 18.3% (inactive). Turning to `CCCOc1ccc(C2c3c(-c4ccccc4O)n[nH]c3C(=O)N2Cc2cccnc2)cc1` (centres undefined), the “activity, negative = inhibition” value is -8.5% (inactive). In the case of `CN1CCN(C(=O)c2ccc(NS(=O)(=O)c3ccccc3)cc2)CC1`, the “activity, negative = inhibition” value is 20.4% (inactive). As for `COc1cc(NS(=O)(=O)c2ccc3c(c2)OCC(C(=O)N2CCCC2)O3)cc(OC)c1` (centres undefined), the “activity, negative = inhibition” value was 8.22% (inactive). Regarding `Cc1cccn2c(=O)c3cc(C(=O)NC(C)c4ccccc4)c(=N)n(CCCO)c3nc12` (centres undefined), the “activity, negative = inhibition” value is 5.28% (inactive).

Regarding `CCC(C)Cn1c(O)cc2nn(-c3nc4ccccc4s3)c(=O)c-2c1C` (centres undefined), the Potency is 12.6 µM (active). On the same count and under the same terms, to `CSc1nnc(SCc2nc3sc(C(=O)O)c(C)c3c(=O)[nH]2)s1` belongs 3.98 µM (active).

With `CCn1cc(C(=O)NCc2ccc(C)cc2)c(=O)c2cc(S(=O)(=O)N3CCc4ccccc4C3)ccc21`, the “activity, negative = inhibition” value was 6.69% (inactive). For the compound `COc1cccc(CNC(=O)c2n[nH]c3ccccc23)c1`, the “activity, negative = inhibition” value is 58.2% (inactive).

With `CSC1=N/C(=C\C=C\c2cccs2)C(=O)S1`, the Potency is 15.8 µM (active). On to `CN(C)c1ccc(/C=C/c2sc3ccccc3[n+]2C)cc1`, for which the Potency was 79.4 µM (active). Regarding `CC(=O)c1ccc(S(=O)(=O)N2CCN(C(=O)/C=C/c3ccc4ccccc4n3)CC2)cc1`, the Potency is 44.7 µM (active). In the case of `O=C(NCc1ccccc1)c1cccc(NC(=O)N2CCSc3ncccc32)c1`, the “activity, negative = inhibition” value is 16.8% (inactive). `Cc1ccc(-c2ccnc3[nH]n(-c4ccccc4)c(=O)c23)cc1`: the “activity, negative = inhibition” value is 4.79% (inactive).

Take `COc1ccc(NC(=O)COCc2cc(-c3ccco3)on2)cc1`: the “activity, negative = inhibition” value was -14.4% (inactive).

As for `O=C(O)c1ccc(/C=C2\SC(=S)N(NC(=O)c3ccc(Br)cc3)C2=O)cc1`, the Potency is 22.4 µM (active). Take `OC(Cc1ccc2ccccc2n1)c1ccc(Cl)c(Cl)c1` (centres undefined): the “activity, negative = inhibition” value was 13.3% (inactive). `CCN(C(=O)COC(=O)CCOc1cccc(C)c1)c1c(N)n(Cc2ccccc2)c(=O)[nH]c1=O`: the “activity, negative = inhibition” value is 22.8% (inactive).

For the compound `O=C(Cc1ccccc1)Nc1sc2c(c1C(=O)Nc1ccc(Br)cc1)CCC2`, the “activity, negative = inhibition” value is 16.3% (inactive). Turning to `Cc1ccc(N2NC(=O)/C(=C/C=C/c3ccco3)C2=O)cc1C`, the Potency is 20 µM (active). In the case of `CS(=O)(=O)c1ccc(Cl)c(NC(=O)COC(=O)c2ncc(Cl)c(Cl)c2Cl)c1`, the “activity, negative = inhibition” value is 27.4% (inactive).

As for `COC(=O)c1ccccc1NC(=O)Cn1c(=O)n(-c2cccc(C(F)(F)F)c2)c(=O)c2c(C)c(C)sc21`, the “activity, negative = inhibition” value was -4.45% (inactive). As to `CC(C)Oc1ccc(CNC(=O)C2CCN(c3nc4ccccc4n(C)c3=O)CC2)cc1`, the “activity, negative = inhibition” value was 29.1% (inactive). For the compound `O=C(OCc1cc(=O)n2nc(C3CC3)sc2n1)c1ccccc1Cl`, the “activity, negative = inhibition” value is 0.645% (inactive). `COc1ccc(Cl)cc1S(=O)(=O)N1CCN(CC(=O)C(C)(C)C)CC1`: the “activity, negative = inhibition” value is -2.4% (inactive). On to `CCOC(=O)CC1C(=O)NCCN1c1nc2c(C)cccn2c(=O)c1/C=C1\SC(=S)N(C(C)CC)C1=O` (centres undefined), for which the Potency was 39.8 µM (active).

Turning to `C(=Nc1ccc(/C=C/c2ccnc3ccccc23)cc1)Nc1ccc(/C=C/c2ccnc3ccccc23)cc1`, the “activity, negative = inhibition” value was 3.51% (inactive). In the case of `CC(NC(=O)c1ccc(N2CCNCC2)c([N+](=O)[O-])c1)C12CC3CC(CC(C3)C1)C2` (centres undefined), the “activity, negative = inhibition” value was 6.58% (inactive).

In the case of `O=C(CCc1n[nH]c(=O)[nH]c1=O)N/N=C/c1ccc(Br)o1`, the “activity, negative = inhibition” value is 5.97% (inactive).

Regarding `CCC(=O)N1CCc2cc(Br)cc(S(=O)(=O)CCC(=O)NCCc3ccc(OC)c(OC)c3)c21`, the “activity, negative = inhibition” value was 14.3% (inactive). Consider `O=C(c1cc2ccccc2s1)N1CCN(c2ccccn2)CC1`, for which the “activity, negative = inhibition” value is 29.9% (inactive). `Cc1ccc(S(=O)(=O)N(C)C)cc1NC(=O)C1Cc2ccccc2CN1C(=O)c1ccco1` (centres undefined): the Potency is 22.4 µM (active).

For the compound `Cc1cc(C)cc(NS(=O)(=O)c2ccc3[nH]cc(C(=O)N4CCCCC4)c(=O)c3c2)c1`, the “activity, negative = inhibition” value was -3.74% (inactive). Turning to `CC/C=C/C(=O)N1CC2(CC(c3cccc(NC(=O)CC)c3)=NO2)C[C@H]1C(N)=O` (some centres undefined), the “activity, negative = inhibition” value is 13.9% (inactive). Turning to `Cc1ccc(-c2nn3c(=O)cc(CN4CCN(C(=O)Nc5cccc(C(F)(F)F)c5)CC4)nc3s2)cc1`, the “activity, negative = inhibition” value was 34.4% (inactive). Regarding `CCc1ccc(NC(=O)CN2C(=O)CSC2=O)cc1`, the “activity, negative = inhibition” value was -2.66% (inactive). In the case of `CCOc1cccc2c1N[C@@H](c1ccc(C(=O)O)cc1)[C@H]1CC=C[C@@H]21`, the Potency is 5.62 µM (active). Take `CCC(=O)N1CCc2cc(Br)cc(S(=O)(=O)CCC(=O)N3CCN(c4ccc(F)cc4)CC3)c21`: the “activity, negative = inhibition” value was 15.6% (inactive). For the compound `Cc1c(Cl)cccc1NC(=O)C1CCCN(C(=O)c2cnn(-c3ccccc3)c2-n2cccc2)C1` (centres undefined), the “activity, negative = inhibition” value was 27.3% (inactive). With `COc1ccc(C)cc1NC(=O)C(=O)NCCc1sc(-c2cccc(C)c2)nc1C`, the “activity, negative = inhibition” value is 32% (inactive). In the case of `CCOC(=O)c1ccc(NC(=O)CCS(=O)(=O)c2ccc(C)cc2)cc1`, the “activity, negative = inhibition” value is 8.77% (inactive). In the case of `COc1ccc2[nH]c(C(=O)N/N=C/c3cc(OC)c(OC)c(OC)c3)cc2c1`, the Potency was 17.8 µM (active).

For `CCc1ccc(OCCCn2c(CCCNC(=O)C3CCCCC3)nc3ccccc32)cc1`, the “activity, negative = inhibition” value was 22.4% (inactive).

(Values after PubChem BioAssay AID588590 (National Center for Advancing Translational Sciences (NCATS), 2011).)
